Screening results deposited in PubChem by National Center for Advancing Translational Sciences (NCATS).
ELG1 genotox: inducers of genotoxicity in HEK293T ELG1-luciferase cells. AID 504466. actives 1.3% (n = 330,000). HEK293T ELG1-luciferase reporter, luminescence, 16 h. Potency, µM (series often up to 46 µM), without a hit: top-dose activity change, positive = activation, most hits filed as activators; note: % of control where 0% means no effect; nearly all actives have a fitted effect of over 60% in size
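DMSO vehicle served as control against compound-treated ELG1-luciferase HEK293T cells; exposure lasted 16 hr at 37 °C and 5% CO2, followed by ONE-Glo luminescence detection after 30 min.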
NPC1 prom act: activators of NPC1 promoter; Huh7 NPC1 promoter luciferase reporter, 24 h; actives 2.4% (n = 320,000); Potency, µM (doses to about 9.22 µM), for the others: at the top dose activation, most hits filed as activators; note: % of control where 0% means no effect; nearly all actives have a fitted effect of over 60% in size
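Cells: Huh7 expressing luciferase under the NPC1 promoter, 1500/well. Seeded 2 h, compound added, incubated 24 h at 37 °C. Luciferase reagent, 10 min ambient, then luminescence.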
FLuc modulator: firefly luciferase modulation, counter-screen for miR-21 project. P08659. purified FLuc, Km substrates, luminescence inhibition. Potency, µM (titrated, usually from 57.5 µM), without a hit: at the highest dose activity change, negative = inhibition, usual class: inhibitors. actives 6.9% (n = 360,000). AID 588342;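 note: plate controls were vehicle for no effect and reference inhibitor for full effect; nearly all actives have a fitted effect of over 55% in size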
Target sequence (P08659 whole entry, looked up): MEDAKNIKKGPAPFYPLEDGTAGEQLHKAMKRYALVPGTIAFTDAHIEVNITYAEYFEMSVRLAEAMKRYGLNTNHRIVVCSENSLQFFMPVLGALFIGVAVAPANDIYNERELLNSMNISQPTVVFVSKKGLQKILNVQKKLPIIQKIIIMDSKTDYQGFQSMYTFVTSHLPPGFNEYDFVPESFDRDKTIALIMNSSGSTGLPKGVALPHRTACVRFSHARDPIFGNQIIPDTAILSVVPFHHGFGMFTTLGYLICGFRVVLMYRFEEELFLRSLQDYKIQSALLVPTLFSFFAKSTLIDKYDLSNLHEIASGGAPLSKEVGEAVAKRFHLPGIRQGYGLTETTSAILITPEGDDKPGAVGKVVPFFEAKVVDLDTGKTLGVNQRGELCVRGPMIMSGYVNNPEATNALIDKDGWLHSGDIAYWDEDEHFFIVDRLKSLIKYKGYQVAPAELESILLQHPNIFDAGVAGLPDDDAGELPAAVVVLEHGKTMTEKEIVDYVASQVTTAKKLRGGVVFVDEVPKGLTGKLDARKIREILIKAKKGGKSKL
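Purified P. pyralis luciferase, 10 nM final, with Km-level 10 uM D-luciferin and 10 uM ATP in 50 mM Tris acetate pH 7.5, 10 mM Mg acetate, 0.01% Tween-20, 0.05% BSA; 6-point qHTS titration about 60 µM downward; luminescence read.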
ELG1 repair inh: ELG1-dependent DNA repair inhibition; actives 2.3% (n = 330,000); HEK293T ELG1-luciferase reporter, luminescence, 16 h; DNA damage induced by 5-fluorouridine; Potency, µM (series often up to 46.1 µM), inactives show at the highest dose activity change, negative = inhibition, actives largely listed as inhibitors; note: % is set by controls: 0 for no effect and ±100 for the full control effect; nearly all actives have a fitted effect of over 55% in size
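Luminescence from the luciferase reporter, measured 30 min after ONE-Glo reagent at room temperature, was the read-out. Beforehand, 2,000 cells per well were exposed for 16 hr at 37 °C to 5-fluorouridine together with compound or vehicle.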
SMN2 splice up: enhancers of SMN2 splice variant expression; HEK293 SMN2-luciferase splicing reporter, luminescence, 30-36 h; Potency, µM (highest dose often 46.1 µM), without a hit: top-dose activity change, positive = activation, actives largely listed as activators; AID 1458; actives 2.8% (n = 210,000); note: % of control where 0% means no effect; nearly all actives have a fitted effect of over 55% in size
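HEK293 cells carry an SMN2 […]–luciferase reporter in which exon 7 inclusion puts luciferase in frame. Cells were plated 10-12 h before compound addition, then incubated 30-36 h at 37C. ONE-Glo luminescence was read; sodium butyrate at 4.5 mM final served as control.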
Rab9 prom act: activators of Rab9 promoter | Huh7 Rab9 promoter-luciferase reporter, luminescence, 24 h | Potency, µM (top dose mostly 9.22 µM), for inactives: at the top dose activation, negative = inhibition, usual class: activators | actives 2.8% (n = 320,000) | AID 485297; note: % of control where 0% means no effect; nearly all actives have a fitted effect of over 60% in size
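Quantitative HTS format; Huh7 Rab9-luciferase reporter cells (1500/well) receive compound 2 h post-plating, incubate 24 h at 37 °C, then get luciferase reagent for 10 min before luminescence reading.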
The depositor's hits bear a star; ? = inconclusive; . = not tested or not shown; [ ] = dose if it differs, or a comment. Sampled rows, rich in hits. Any-hit rate of the full collection: about 9.2%. Calls come from the whole dose curve; as a rule, active = well fitted curve in the direction sought with a large enough effect; inconclusive = small, poorly fitted or top-dose-only effect, or another doubt; inactive = no such curve, though single readings can be large; an effect the other way counts as inactive or inconclusive. Potency is the fitted concentration of half-maximal effect.

SMILES	ELG1 genotox	NPC1 prom act	FLuc modulator	ELG1 repair inh	SMN2 splice up	Rab9 prom act
CCOc1ccc(CCNC(=O)CCCc2nnc3n(CC)c(=O)c4sccc4n23)cc1OCC	.	.	-1%	.	2%	.
Cn1c(=O)c2[nH]c(CCCCC(=O)O)nc2n(C)c1=O	.	.	.	.	2%[9.22 µM]	.
Cc1ccc(CC(=O)c2ccc(Cl)cc2)cc1	?	?	4.8µM*	?	.	?
Cc1nc(N)sc1N=Nc1ccccc1C(F)(F)F	?	?	12µM*	?	.	2.8µM*
Cn1cccc1C(=O)NC(=O)COC(=O)CCNS(=O)(=O)c1cccc(C(F)(F)F)c1	-2%	2%	.	-6%	.	-6%
OC[C@@H](O)CNc1ncnc2ccccc12	.	.	.	.	-13%[9.22 µM]	.
COC(=O)c1ccc(C(/C=C/[C@@H](C)C(=O)NCc2ccccc2)NC(=O)OCc2ccccc2)cc1 (stereo partly specified)	.	.	.	.	-10%	.
CC1(C)OC(=O)C(=CNc2cccc(C(=O)O)c2)C(=O)O1	1%	24%	15µM*	16%	0%	?
O=C(O)c1cccc(N=Nc2c(S(=O)(=O)O)ccc3c2C(=O)c2ccccc2C3=O)c1O	.	.	.	.	-5%[9.22 µM]	.
Nc1nnc(SCC(=O)c2ccc3c(c2)NC(=O)CO3)s1	5%	-2%	-2%	10%	.	-4%
Cc1ccc(NC(=O)C2COc3ccccc3O2)cc1S(=O)(=O)N1CCCCC1 (stereo unspecified)	-10%	5%	-12%	?	.	-9%
COc1cc(/C=C/c2noc(-c3ccccc3O)n2)cc(OC)c1OC	10%	22%	0%	?	13%	27%
COc1ccc(-c2csc(NCc3ccco3)n2)cc1C	?	3.2µM*	?	?	32µM*	4µM*
Cc1ccc(Oc2ncccc2C(=O)NC2CCSC2=O)cc1 (stereo unspecified)	0%	0%	0%	6%	11%	-23%
O=C(CN1C(=O)c2ccccc2S1(=O)=O)c1ccc2c(c1)OCCCO2	-15%	-40%	2.1µM*	1µM*	.	-54%
Cc1ccc(C)c(-n2c(C)cc(/C=N/NC(=O)c3c(C)nc4cc(C)ccn34)c2C)c1	-2%	-1%	-20%	18µM*	-4%	-3%
Cc1nn(-c2ccccc2Cl)c(Cl)c1/C=N/Nc1nc2ccccc2s1	23%	-20%	0.17µM*	?	-90%	-31%
CC(=O)Nc1ccc(S(=O)(=O)NCCSCc2c(Cl)cccc2Cl)cc1	-8%	0%	0%	23µM*	-34%	-2%
O=C(NCCc1ccccc1)C(=O)Nc1cccc(Br)c1	.	.	0%	.	-2%	.
COCCN1C(=O)c2[nH]nc(-c3ccccc3O)c2C1c1ccc(OCc2ccccc2)c(OC)c1 (stereo unspecified)	.	.	-11%	.	6%	.
N/C(Cn1cncn1)=N\NC(=O)C(=O)Nc1cccc(C(F)(F)F)c1	1%	0%	0%	0%	1%	-4%
CC(C)(C)c1ccc(NC(=O)c2ccc(=O)[nH]n2)cc1	?	0.71µM*	3µM*	?	.	0.79µM*
Cc1cc(N/N=C/c2cccc(Br)c2)nc2ccccc12	?	3.2µM*	4.8µM*	?	13µM*	?
Cc1ccnc(NC(=O)COc2ccccc2[N+](=O)[O-])c1	?	2.2µM*	1.7µM*	?	5µM*	?
CCc1cc(=O)oc2cc(OCC(=O)N3CCC[C@H]3C(=O)O)ccc12	3%	1%	1%	30%	.	1%
SMILES	ELG1 genotox	NPC1 prom act	FLuc modulator	ELG1 repair inh	SMN2 splice up	Rab9 prom act
O=C1Nc2c(c(=O)[nH]c(=O)n2-c2ccc(Cl)cc2)C1(NS(=O)(=O)c1ccccc1)C(F)(F)F (stereo unspecified)	.	.	-16%	.	21%	.
O=C(Oc1ccc(/C=N/Nc2ccccc2)cc1)c1ccccc1	?	20%	?	?	-17%	7%
CC(=O)N1N=C(c2ccc(C)o2)CC1c1ccc(Br)cc1 (stereo unspecified)	?	2.5µM*	?	?	?	?
COC(=O)c1ccc(NC(=O)c2nc(S(=O)(=O)Cc3cccc(C)c3)ncc2Cl)cc1	-2%	-30%	-17%	16µM*	.	-1%
CCN1CCc2c(sc(NC(=S)NC(=O)c3ccccc3)c2C#N)C1	3%	-2%	-9%	2%	-1%	3%
C#CCOc1ccc2ccccc2c1/C=C(/C#N)c1ccc(C(=O)O)cc1	2%	0%	-8%	3%	.	6%
O=C(NCCc1c[nH]c2ccccc12)c1ccc(F)cc1F	?	?	12µM*	?	.	?
COc1ccc(OCC(O)CNC(=O)c2ccc(C)cc2)cc1 (stereo unspecified)	1%	-2%	4%	0%	.	-2%
COc1ccc(Cl)cc1NC(=O)C(=O)N/N=C/c1cc(C)n(-c2ccc(C)cc2)c1C	1%	-3%	3.4µM*	8%	9%	-1%
CCOC(=O)c1c(C)[nH]c(CCC(=O)NCc2cccc(C)c2)c1C	.	.	-3%	.	.	.
CC(C)c1c(C(=O)N/N=C/c2ccccc2OCc2c(F)cccc2Cl)nnn1-c1nonc1N	4%	-3%	1%	-6%	.	0%
O=[N+]([O-])c1cc([N+](=O)[O-])c(Oc2ccc(Br)cc2Br)cc1NN1CCCCC1	-6%	-1%	1%	0%	.	0%
CSc1cccc(NC(=O)C(=O)NCc2ccccc2)c1	1%	1%	3%	11%	.	1%
CCN(CC)c1ccc(NC(=O)c2cc(Cl)ccc2OC)cc1	9%	16%	15µM*	3%	4%	16%
COc1cc2ccccc2cc1C(=O)N/N=C/c1ccc2c(c1)OCO2	-4%	-28%	?	0%	.	-20%
CCOC(=O)c1cnc(SCCc2ccccc2)nc1N	?	3.2µM*	3µM*	?	13µM*	1.6µM*
CN(C(=O)c1ccc(NC(=O)Cc2cccc(NC(=O)C3CCCN(C(=O)C4CCC4)C3)c2)cc1)C1CCCC1 (stereo unspecified)	-3%	-1%	-10%	?	.	-10%
Fc1ccc(-c2nnc(-c3ccc(F)cc3)o2)cc1	?	2.8µM*	4.3µM*	?	.	?
COc1ccccc1C(=O)Nc1ccc2c(c1)OCCO2	?	3.2µM*	7.6µM*	?	13µM*	1.8µM*
O=C(Nc1ccc(N2CCN(C(=O)c3ccco3)CC2)c(Cl)c1)c1c(F)c(F)c(F)c(F)c1F	-3%	-4%	2%	18µM*	-104%	-17%
COc1ccc(C)cc1NC(=O)c1sc2ncnc(N3CCN(c4ccccn4)CC3)c2c1C	-25%	-4%	-5%	6.5µM*	.	-8%
